Assay results from PubChem BioAssay (Tox21).
Inconclusive results are not listed. A call without a number means that no potency is given here. Active and inactive are the calls of the source. The call rests on the fitted dose curve; in most records, active means well fitted inhibition curve with a large enough effect in the repeat runs; inconclusive means weak or mixed curves; inactive means no such curve, though single readings can be large or run the other way.

What follows are molecules tested against Cytochrome P450 1A2 (Homo sapiens) (UniProt P05177) (assay: Cytochrome P450 Family 1 Subfamily A Member 2 (CYP1A2) small molecule antagonists: luciferase reporter qHTS assay (AID 1671199; further: nearly all actives have a fitted effect of over 50% in size)). Settings: P450-Glo CYP1A2 enzyme, luciferin luminescence, 1 h; series mostly up to 115 µM.
Excerpt: National Center for Advancing Translational Sciences [NCATS]
U.S. Environmental Protection Agency [EPA]
National Institutes of Environmental Health Sciences [NIEHS]
National Toxicology Program [NTP]
U.S. Food and Drug Administration [FDA]
Cytochrome P450 (CYP) enzymes are membrane-bound hemeproteins that play a key role in metabolism of drugs and xenobiotics. Evaluation of the effect of chemicals on CYP isozymes is useful to minimize the adverse drug reactions and toxicities in drug development process. Tox21 chemicals were tested for their effect on CYP enzyme activities by using P450-Glo (TM) screening systems (Promega Corporation, Madison, WI). These systems provide a luminescent method containing proluciferin substrates and are converted to luciferin products by CYP isozymes. The luciferin products formed are detected with a luciferin detection reagent, and the amount of light produced is proportional to CYP activity. P450-Glo (TM) CYP1A2 screening system (Catalog. No. V9770) was used to detect the compounds that interfere in CYP1A2 activity. The positive control compound used for CYP1A2 assay is furafylline (Sigma-Aldrich, St. Louis, MO).
Tox21 Assay Protocol Summary:
Two ul of enzyme-substrate mix was dispensed into medium binding white/solid 1536-well plates (Greiner Bio-One North America Inc., Monroe, NC) using a BioRaptr Flying Reagent Dispenser (FRD, Beckman Coulter, Brea, CA). Compounds dissolved in DMSO and positive control (furafyllline) were transferred to the assay plates at 23 nl using a Pintool station (Wako, San Diego, CA). The assay plates were incubated at room temperature for 10 min. Then 2 ul of NADPH regeneration solution was added to each well of the assay plates using an FRD and incubated at room temperature for 1 h. The reaction was stopped by adding 4 ul of detection reagent using an FRD and after 20 min incubation at room temperature the luminescence signal was measured using a ViewLux plate reader (Perkin Elmer, Shelton, CT). Data were expressed as relative luminescence units.
Potency means the concentration at half of the fitted maximal effect.

Chain of Cytochrome P450 1A2 (Homo sapiens) (P05177 whole entry, looked up): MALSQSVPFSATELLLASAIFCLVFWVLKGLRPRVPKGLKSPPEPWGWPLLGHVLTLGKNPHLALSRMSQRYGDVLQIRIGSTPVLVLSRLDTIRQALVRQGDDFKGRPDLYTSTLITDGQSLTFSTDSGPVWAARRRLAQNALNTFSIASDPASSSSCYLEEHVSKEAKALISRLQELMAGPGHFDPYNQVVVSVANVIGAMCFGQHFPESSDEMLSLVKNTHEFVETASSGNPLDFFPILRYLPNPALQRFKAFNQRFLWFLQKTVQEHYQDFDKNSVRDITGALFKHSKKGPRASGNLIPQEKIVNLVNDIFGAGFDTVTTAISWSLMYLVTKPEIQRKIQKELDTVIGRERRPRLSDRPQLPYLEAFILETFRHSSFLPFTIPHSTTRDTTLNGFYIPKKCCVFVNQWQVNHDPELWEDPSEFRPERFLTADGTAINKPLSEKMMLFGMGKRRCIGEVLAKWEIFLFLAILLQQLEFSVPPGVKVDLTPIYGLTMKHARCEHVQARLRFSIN

SMILES | Potency
CNC(=O)N(C)c1nc2ccccc2s1 | 2.52 µM (active)
CC(=O)Nc1cc([As](=O)(O)O)ccc1O | inactive
BrCCCCCCBr | 63.3 µM (active)
Cc1ccccc1CO[C@@H]1C[C@@]2(C(C)C)CC[C@]1(C)O2 | 20 µM (active)
O=[N+]([O-])c1ccc2c3c(cccc13)CC2 | 2.24 µM (active)
O=C1OC(c2ccc(O)c(S(=O)(=O)O)c2)(c2ccc(O)c(S(=O)(=O)O)c2)c2c(Br)c(Br)c(Br)c(Br)c21 | inactive
O=NN1CCCCC1 | inactive
CCN(CC)CCOC(=O)C(C)(c1ccccc1)c1ccccc1 | inactive
Nc1cc2c3c(c1)C(c1ccccc1)=N[C@@H](NC(=O)c1cccnc1)C(=O)N3CC2 | inactive
CC1COC2(c3ccccc3Cl)c3cc(Cl)ccc3NC(=O)CN12 (stereo not given) | inactive
CC(=O)CCc1ccc2c(c1)OCO2 | 0.633 µM (active)
O=NN1CCN(N=O)CC1 | inactive
Cc1nnc2n1-c1sc(CCC(=O)N3CCOCC3)cc1C(c1ccccc1Cl)=NC2 | inactive
CCC(C)(C)c1cc(-n2nc3ccccc3n2)c(O)c(C(C)(C)CC)c1 | 36.1 µM (active)
CCCSC(=O)Cl | inactive
CN1C[C@@H](NS(=O)(=O)N(C)C)C[C@@H]2c3cccc4c3c(cn4C)C[C@H]21 | inactive
O=C1c2ccccc2C(=O)c2ccccc21 | 0.177 µM (active)
COc1ncc(F)c2nc(S(=O)(=O)Nc3c(F)cccc3F)nn12 | inactive
CN1CCN(C(=O)O[C@H]2c3nccnc3C(=O)N2c2ccc(Cl)cn2)CC1 | 27.5 µM (active)
ClCCOCOCCCl | inactive

SMILES | Potency
O=C(O)c1ccc2[nH]cc(CCCCN3CC=C(c4ccccc4)CC3)c2c1 | inactive
CCC1(c2ccccc2)C(=O)N=C(O)NC1=O (stereo not given) | inactive
COP(=S)(OC)Oc1c(Cl)cc(C)cc1Cl | 8.94 µM (active)
COC(=O)COc1ccc(Cl)cc1Cl | 12.6 µM (active)
CCOC(=O)C(c1c(O)c2ccccc2oc1=O)c1c(O)c2ccccc2oc1=O | 27.5 µM (active)
CCOP(=O)(OCC)OP(=O)(OCC)OCC | inactive
[O]=[Cd] | inactive
CCSC(=O)N(CC)C1CCCCC1 | inactive
CN(C)CCc1ccc(O)cc1 | inactive
O=[N+]([O-])c1cc(Cl)c(Cl)c(Cl)c1 | 11.1 µM (active)
CCCCOC(=O)[C@@H](C)Oc1ccc(Oc2ccc(C#N)cc2F)cc1 | 31.5 µM (active)
N#CCCC#N | inactive
C#CCN1C(=O)COc2cc(F)c(N3C(=O)C4=C(CCCC4)C3=O)cc21 | 3.99 µM (active)
CC(=O)CC(c1ccc(Cl)cc1)c1c(O)c2ccccc2oc1=O (stereo not given) | inactive
O=CNC(N1CCN(C(NC=O)C(Cl)(Cl)Cl)CC1)C(Cl)(Cl)Cl (stereo not given) | inactive
CNC(=O)Oc1ccc(N(C)C)c(C)c1 | 11.2 µM (active)
NC1=NC(=O)C(c2ccccc2)O1 (stereo not given) | inactive
O=C(Nc1ccccc1)c1ccccc1I | 20 µM (active)
O=C(O)c1cccc(Cl)c1 | 40 µM (active)
CCC/C(=N\OCC)C1=C(O)CC(CC(C)SCC)CC1=O (stereo not given) | 35.8 µM (active)
